# Data reported in article PMC8384837, “Expanding the binding specificity for RNA recognition by a PUF domain”.
# Numbering of substitutions follows the chain as printed.
# Tests used:
# Test in all cases: yeast three-hybrid, YBZ-1, SC-Leu-His + 0.5 mM 3-AT, 4 days
# Details in all cases: tags: N-Gal4 AD-HA kept; label: inside an RPR1-promoter hybrid RNA with tandem MS2 sites; ssRNA
# PUM1 PUF domain R1-GQK = PUM1 PUF domain R1-GQK (Homo sapiens, UniProt Q14671 828-1176, S863G;R864Q;Q867K)
# Method in brief: (§1)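 Matching RNA elements and Pumilio-1 PUF domain libraries, randomized at the three base-contacting residues of every repeat, were co-expressed from a centromeric plasmid in strain YBZ-1 (LexA–MS2 coat fusion, HIS3 reporter). The repeat regions were PCR-amplified and Illumina-sequenced from cells grown four days on SC-Leu (input) or SC-Leu-His + 0.5 mM 3-AT (selection). The interaction score is the log change in variant frequency from input to selection. It is computed in log2, with a pseudocount of 1 for absent variants.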
# PUM1 PUF domain R1-KYS = PUM1 PUF domain R1-KYS (Homo sapiens, UniProt Q14671 828-1176, S863K;R864Y;Q867S)
# Method in brief: as §1
# PUM1 PUF domain R1-RGM = PUM1 PUF domain R1-RGM (Homo sapiens, UniProt Q14671 828-1176, S863R;R864G;Q867M)
# Method in brief: as §1
# PUM1 PUF domain R6-CYR = target: T1, PUM1 PUF domain R6-CYR (Homo sapiens, UniProt Q14671 828-1176, N1043C;Q1047R)
# T1 sequence: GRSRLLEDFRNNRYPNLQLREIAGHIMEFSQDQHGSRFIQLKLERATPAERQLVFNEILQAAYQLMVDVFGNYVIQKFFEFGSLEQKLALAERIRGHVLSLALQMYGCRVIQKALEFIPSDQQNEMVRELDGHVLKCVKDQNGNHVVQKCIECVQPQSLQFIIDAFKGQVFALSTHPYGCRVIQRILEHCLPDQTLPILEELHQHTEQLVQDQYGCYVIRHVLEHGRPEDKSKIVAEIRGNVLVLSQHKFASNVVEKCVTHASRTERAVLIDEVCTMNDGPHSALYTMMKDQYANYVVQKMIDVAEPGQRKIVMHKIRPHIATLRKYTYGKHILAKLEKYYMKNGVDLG
# Method in brief: as §1
# PUM1 PUF domain R8-YWR = PUM1 PUF domain R8-YWR (Homo sapiens, UniProt Q14671 828-1176, N1122Y;Y1123W;Q1126R)
# Method in brief: as §1
# PUM1 PUF domain R6-RFR = target: T2, PUM1 PUF domain R6-RFR (Homo sapiens, UniProt Q14671 828-1176, N1043R;Y1044F;Q1047R)
# T2 sequence: T1 sequence with C216R, Y217F
# Method in brief: as §1
# PUM1 PUF domain R8-TYR = PUM1 PUF domain R8-TYR (Homo sapiens, UniProt Q14671 828-1176, N1122T;Q1126R)
# Method in brief: as §1
# PUM1 PUF domain R8-TFK = PUM1 PUF domain R8-TFK (Homo sapiens, UniProt Q14671 828-1176, N1122T;Y1123F;Q1126K)
# Method in brief: as §1
# PUM1 PUF domain R3-RAY = PUM1 PUF domain R3-RAY (Homo sapiens, UniProt Q14671 828-1176, C935R;R936A;Q939Y)
# Method in brief: as §1
sequence,measurement,setting,value
GGCUAGAACUAGUGGAUCCCCCGGCGCCCGGCGGCUCGAGCCCGGGUAAGUGUAAAUCGUCUGCAUGCCGCCGGGCGCCAUGCCUGCAGGUCGACUCUAGAAAACAUG,binding signal,PUM1 PUF domain R1-GQK,3.53 log2 enrichment (interaction score)
same,binding signal,PUM1 PUF domain R1-KYS,5.18 log2 enrichment (interaction score)
same,binding signal,PUM1 PUF domain R1-RGM,0.98 log2 enrichment (interaction score)
GGCUAGAACUAGUGGAUCCCCCGGCGCCCGGCGGCUCGAGCCCGGGUAAGUGCAAAUAGUCUGCAUGCCGCCGGGCGCCAUGCCUGCAGGUCGACUCUAGAAAACAUG,binding signal,PUM1 PUF domain R6-CYR,5.44 log2 enrichment (interaction score)
GGCUAGAACUAGUGGAUCCCCCGGCGCCCGGCGGCUCGAGCCCGGGUAAGUGUAAAUAGUCUGCAUGCCGCCGGGCGCCAUGCCUGCAGGUCGACUCUAGAAAACAUG,binding signal,PUM1 PUF domain R6-CYR,5.11 log2 enrichment (interaction score)
same,binding signal,PUM1 PUF domain R8-YWR,4.66 log2 enrichment (interaction score)
same,binding signal,PUM1 PUF domain R6-RFR,3.75 log2 enrichment (interaction score)
same,binding signal,PUM1 PUF domain R8-TYR,4.56 log2 enrichment (interaction score)
same,binding signal,PUM1 PUF domain R8-TFK,2.11 log2 enrichment (interaction score)
GGCUAGAACUAGUGGAUCCCCCGGCGCCCGGCGGCUCGAGCCCGGGUAAGCGUAAAUAGUCUGCAUGCCGCCGGGCGCCAUGCCUGCAGGUCGACUCUAGAAAACAUG,binding signal,PUM1 PUF domain R8-YWR,4.53 log2 enrichment (interaction score)
same,binding signal,PUM1 PUF domain R8-TYR,5.46 log2 enrichment (interaction score)
same,binding signal,PUM1 PUF domain R8-TFK,5.88 log2 enrichment (interaction score)
GGCUAGAACUAGUGGAUCCCCCGGCGCCCGGCGGCUCGAGCCCGGGUAAGUGAAAAUAGUCUGCAUGCCGCCGGGCGCCAUGCCUGCAGGUCGACUCUAGAAAACAUG,binding signal,PUM1 PUF domain R6-RFR,1.66 log2 enrichment (interaction score)
GGCUAGAACUAGUGGAUCCCCCGGCGCCCGGCGGCUCGAGCCCGGGUAAGUGUAAUUAGUCUGCAUGCCGCCGGGCGCCAUGCCUGCAGGUCGACUCUAGAAAACAUG,binding signal,PUM1 PUF domain R3-RAY,3.92 log2 enrichment (interaction score)
GGCUAGAACUAGUGGAUCCCCCGGCGCCCGGCGGCUCGAGCCCGGGUAAGUGUAAAUUGUCUGCAUGCCGCCGGGCGCCAUGCCUGCAGGUCGACUCUAGAAAACAUG,binding signal,PUM1 PUF domain R1-RGM,2.74 log2 enrichment (interaction score)
